Assay results published in PubChem BioAssay (NCI).
This is part of a sample that, as a whole, favours compounds with a hit. Of some 79,000 tested, about 15% had one in any assay. Activity calls are given as the source filed them. No stated cut-off is given here; in the data, active means growth inhibition above about 70%; inactive means the rest.

assay: NCI Yeast Anticancer Drug Screen. Data for the cln2 rad14 strain (AID 165);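 further: 0% = growth equal to vehicle treated cultures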; details: S. cerevisiae cln2 rad14 strain, at 50.0 µM (retest, dose inferred, filed as 5.0), stronger effect = higher value
How it was run: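 Strain: cln2 rad14 yeast, altered in cell cycle control and DNA damage repair. Read-out: growth inhibition vs vehicle.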

Row | SMILES | growth inhibition
1 | CCCN1C(=O)c2ccccc2C1=O | 2% (inactive)
2 | CCC(CC)COC(=O)c1ccc(O)c(O)c1 | 98% (active)
3 | COc1ccc(C2SCC(=O)N2c2nncs2)cc1 (stereo not given) | 7% (inactive)
4 | O=NN(CCCl)C(=O)Oc1cc(Cl)c(Cl)cc1Cl | 99% (active)
5 | O=C(c1ccccc1)c1ccccc1S(=O)(=O)Nc1ccccc1 | 86% (active)
6 | O=S(O)CCCCCSSc1ccccc1 | 14% (inactive)
7 | Cc1ccc(C)c(N2C(=O)C(=O)C(c3nc4ccccc4o3)/C(=N\NC(=O)c3ccccc3O)C2=O)c1 (stereo not given) | 33% (inactive)
8 | Nc1ccc2ccccc2c1Cc1c(O)ccc2ccccc12 | 88% (active)
9 | CN(C)CCC(=O)C(=Cc1cc(Cl)cc(Cl)c1)C(=O)CCN(C)C | 98% (active)
10 | COC(=O)c1c(C(N)=O)c(C)n(NC(=O)c2ccccc2)c1C | 6% (inactive)
11 | O=C(O)/C(=C/c1c(O)ccc2ccccc12)c1csc(-c2nc(/C(=C\c3c(O)ccc4ccccc34)C(=O)O)cs2)n1 | 46% (inactive)
12 | O=C(O)c1c2c(cc3c1CC1(Cc4cc5c(cc4C1=O)CCC5)C3)CCC2 (stereo not given) | 37% (inactive)
13 | CCc1cccc(C(C)(C)C)c1NC(=S)N/C=C(\c1ccccc1)S(=O)Cc1ccccc1 (stereo not given) | 45% (inactive)
14 | O=[N+]([O-])c1ccc(N/N=C/COCCO)c([N+](=O)[O-])c1 | 2% (inactive)
15 | O=C(O)CSc1nc(-c2ccccc2)c(-c2ccccc2)n1-c1ccccn1 | 4% (inactive)
16 | C[C@]12CCC(=O)C=C1CC[C@@H]1[C@@H]2[C@@H](O)C[C@@]2(C)[C@H]1CC[C@]2(O)C(=O)COC(=O)C1CCCC1 | -93% (inactive)
17 | C[C-](O)O.O/C(=C\[C-](O)c1ccccc1)c1ccccc1.O/C(=C\[C-](O)c1ccccc1)c1ccccc1.[Nd+3] (stereo not given) | 21% (inactive)
18 | [Cl][Pt+2]([Cl])([Cl])[Cl].[NH-]CC1(C[NH-])CCCC1 | 81% (active)
19 | CSc1ccc2c(c1)S[S@@](=O)N2 | 33% (inactive)
20 | O=S=C(c1ccccc1)N(Cc1ccccc1)Cc1ccccc1 | 90% (active)
21 | NNc1c(Cl)c(F)c(Cl)c(F)c1Cl | 24% (inactive)
22 | Cc1ccc(C)c(N2C(=O)C(=O)C(c3nc4ccccc4o3)C(=O)C2=O)c1 | 99% (active)
23 | NC(=S)N/N=C/c1ccc(Cl)s1 | 9% (inactive)
24 | O=c1[nH]ccc(CNC23CC4CC(CC(C4)C2)C3)c1O | 11% (inactive)
25 | CN(C)CCSc1cc(-c2ccccc2)c2ccccc2n1 | 94% (active)

same assay, conditions: S. cerevisiae cln2 rad14 strain, at 50.0 µM, stronger effect = higher value

Row | SMILES | growth inhibition
26 | O=[N+]([O-])c1cccc(S(=O)(=O)N/N=C/c2cc(I)cc([N+](=O)[O-])c2O)c1 | 7.85% (inactive)
27 | COc1cc(N=Nc2cccc(S(N)(=O)=O)c2)c2ccccc2c1N | 95.5% (active)
28 | O=S(=O)(c1ccc(O)cc1)c1ccc(Cl)cc1 | 49.1% (inactive)
29 | C[N+](C)=c1ccc2nc3c(cc(NCCCNc4cc5oc6cc(=[N+](C)C)ccc-6nc5c5ccccc45)c4ccccc43)oc-2c1 | 39.5% (inactive)
30 | CC(C)(C)C(=O)/C=C/c1ccc2ccccc2n1 | 8.6% (inactive)
31 | CSc1ccc(/C=N/NC(N)=S)cc1 | 43.7% (inactive)
32 | CN(C)c1ccc(/C=C(\C#N)c2c(F)cccc2F)cc1 | 41.8% (inactive)
33 | O=C(/C=C\c1ccccc1)N1c2ccccc2CC1c1c[nH]c2ccccc12 (stereo not given) | 36.9% (inactive)
34 | COc1cccc(C2c3cc4c(cc3OC(Nc3ccccc3)C2C)OCO4)c1O (stereo not given) | 89.7% (active)
35 | CC(/C=C/c1cccs1)=N\C(=S)NC(N)=S | 2.05% (inactive)
36 | C=C1C(=O)O[C@H]2[C@H](OC(C)=O)[C@@H](C)CCC/C(C)=C/CC[C@@]3(C)O[C@@H]3C[C@@H]12 | 91.1% (active)
37 | CC(=O)O/C=C\COC(C)=O | 33.5% (inactive)
38 | Cn1cc(NC(=O)c2cc(NC(=O)CCCCCCCCC(=O)Nc3cc(C(=O)Nc4cc(C(=O)NCCC(N)N)n(C)c4)n(C)c3)cn2C)cc1C(=O)NCCC(=N)N | 88% (active)
39 | CCCCCCCNCCCCCC | 68.3% (inactive)
40 | Cc1ccc(S(=O)(=O)N(c2ccccc2-c2ccccc2)C(C)C(=O)O)cc1 (stereo not given) | 91.5% (active)
41 | CCCN1C(=O)c2ccccc2C1=O | 36.6% (inactive)
42 | CCC(CC)COC(=O)c1ccc(O)c(O)c1 | 99.1% (active)
43 | COc1ccc(C2SCC(=O)N2c2nncs2)cc1 (stereo not given) | -8.95% (inactive)
44 | O=NN(CCCl)C(=O)Oc1cc(Cl)c(Cl)cc1Cl | 90.5% (active)
45 | O=C(c1ccccc1)c1ccccc1S(=O)(=O)Nc1ccccc1 | 62.1% (inactive)

Row | SMILES | growth inhibition
46 | O=S(O)CCCCCSSc1ccccc1 | 50.5% (inactive)
47 | Cc1ccc(C)c(N2C(=O)C(=O)C(c3nc4ccccc4o3)/C(=N\NC(=O)c3ccccc3O)C2=O)c1 (stereo not given) | 53.6% (inactive)
48 | Nc1ccc2ccccc2c1Cc1c(O)ccc2ccccc12 | 84.5% (active)
49 | CN(C)CCC(=O)C(=Cc1cc(Cl)cc(Cl)c1)C(=O)CCN(C)C | 40.6% (inactive)
50 | COC(=O)c1c(C(N)=O)c(C)n(NC(=O)c2ccccc2)c1C | 38.9% (inactive)
51 | O=C(O)/C(=C/c1c(O)ccc2ccccc12)c1csc(-c2nc(/C(=C\c3c(O)ccc4ccccc34)C(=O)O)cs2)n1 | 90% (active)
52 | O=C(O)c1c2c(cc3c1CC1(Cc4cc5c(cc4C1=O)CCC5)C3)CCC2 (stereo not given) | 88.7% (active)
53 | CCc1cccc(C(C)(C)C)c1NC(=S)N/C=C(\c1ccccc1)S(=O)Cc1ccccc1 (stereo not given) | 33.5% (inactive)
54 | O=[N+]([O-])c1ccc(N/N=C/COCCO)c([N+](=O)[O-])c1 | -24.2% (inactive)
55 | O=C(O)CSc1nc(-c2ccccc2)c(-c2ccccc2)n1-c1ccccn1 | 61.8% (inactive)
56 | C[C@]12CCC(=O)C=C1CC[C@@H]1[C@@H]2[C@@H](O)C[C@@]2(C)[C@H]1CC[C@]2(O)C(=O)COC(=O)C1CCCC1 | 35.9% (inactive)
57 | C[C-](O)O.O/C(=C\[C-](O)c1ccccc1)c1ccccc1.O/C(=C\[C-](O)c1ccccc1)c1ccccc1.[Nd+3] (stereo not given) | 88.7% (active)
58 | [Cl][Pt+2]([Cl])([Cl])[Cl].[NH-]CC1(C[NH-])CCCC1 | 86% (active)
59 | CSc1ccc2c(c1)S[S@@](=O)N2 | 18.3% (inactive)
60 | O=S=C(c1ccccc1)N(Cc1ccccc1)Cc1ccccc1 | 69.7% (inactive)
61 | NNc1c(Cl)c(F)c(Cl)c(F)c1Cl | 34.2% (inactive)
62 | Cc1ccc(C)c(N2C(=O)C(=O)C(c3nc4ccccc4o3)C(=O)C2=O)c1 | 99% (active)
63 | NC(=S)N/N=C/c1ccc(Cl)s1 | 11.7% (inactive)
64 | O=c1[nH]ccc(CNC23CC4CC(CC(C4)C2)C3)c1O | 39.9% (inactive)
65 | CN(C)CCSc1cc(-c2ccccc2)c2ccccc2n1 | 21.9% (inactive)
